This passage reports inhibition and RAM network inhibition results from PubChem BioAssay.

Values without a mark were called inactive.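 How the source made its calls, unless noted: active means RAM network inhibition above 8.4% in each of two replicates, 3 SD over the compound average; inconclusive means above 8.4% inhibition in only one replicate; inactive means 8.4% inhibition or less in each replicate.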

The first assay is described as follows: inhibitors of the yeast RAM network, pilot screen, dse1pr::URA3 reporter, 5-FOA selection (AID 869;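 active means inhibition over a set limit, the all-compound mean plus 3 SD, in both replicate runs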;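 further: 0% = DMSO wells with no growth and 100% = 10 µM 1-NA-PP1 with full growth; RAM network block rescues cells from 5-FOA so hits raise OD615 growth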). The settings on record: S. cerevisiae dse1pr::URA3 5-FOA growth, OD615, 2 d; at 10 µM; stronger effect = higher value; strain carries analog-sensitive mutant Cbk1 kinase.
As usually defined, the inhibition is the change of the read-out against control, counted positive when it falls. As to `CC1(C(=O)NCc2cccnc2)CCC(=O)N1CCc1ccccc1` (stereo not drawn), the inhibition was 2.94%.
On to `Cc1nc2ccc(S(=O)(=O)NC(C(=O)N3CCC(C)CC3)C(C)C)cc2s1` (stereo not drawn), for which the inhibition was 2.38%.
Take `Fc1ccc(-c2nnc(-c3ccc(Cl)cc3Cl)o2)cc1`: the inhibition was 3.06%.
On the same count and under the same terms, to `COc1ccc(-c2[nH]c(-c3ccc(F)cc3)nc2SCC(=O)NCc2ccco2)cc1OC` belongs 0.93%.
The same measure, in the same setting: to `NC(=O)c1ccc(N2CCCCC2)c(N2C(=O)C3C4C=CC(C4)C3C2=O)c1` (stereo not drawn) belongs 0.92%; to `Cc1n[nH]c(C)c1S(=O)(=O)N(CC(=O)N1CCc2ccccc21)c1ccc(C(C)C)cc1`, 1.94%; to `CC(C)Oc1ccc(/C(O)=C2/C(=O)C(=O)N(CCCN3CCOCC3)C2c2ccncc2)cc1` (stereo not drawn), 0.95%.
Same read-out and setting: to `COc1ccc(C)cc1NC(=O)C1CCCN(S(=O)(=O)c2c(C)noc2/C=C/N(C)C)C1` (stereo not drawn) belongs -0.18%; to `COc1ccc(NC(=O)c2c(-c3ccccc3)noc2C)c(OC)c1`, 0.895%; to `CC(Sc1nnc(Cn2c(=O)sc3ccccc32)n1C)c1ccccc1` (stereo not drawn), 1.69%.
Take `Brc1ccc(-c2noc(CCc3ccccc3)n2)o1`: the inhibition is 3.12%.
With `CN1CCc2c(sc3c2C(=O)NC(c2ccc(-c4cccc(Cl)c4)o2)N3)C1` (stereo not drawn), the inhibition is 1.89%.
Same read-out and setting: to `CC(OC(=O)c1cc[n+]([O-])cc1)C(=O)Nc1ccc(Cl)cn1` (stereo not drawn) belongs 1.23%; to `CCOc1ccc(S(=O)(=O)Nc2ccccc2C(=O)NCC2CCCO2)cc1` (stereo not drawn), 1.91%.
For `Cc1cc(N2CCN(C3CCCCC3)CC2)nc2cccc(O)c12`, the inhibition is 2.71%.
Same read-out and setting: to `CCCN(CC1CC1)S(=O)(=O)c1ccc(S(N)(=O)=O)cc1` belongs 0.505%; to `COc1ccccc1CNC(=O)c1cnc2sccn2c1=O`, 2.37%.
Regarding `NC(=O)C1CCN(CCCNC2CC(=O)N(Cc3ccc(N4CCCC4=O)cc3)C2=O)CC1` (stereo not drawn), the inhibition is 1.15%.
Same read-out and setting: to `Cc1ccc(C2=[N+]([O-])C3(CCCCC/C3=N\O)N(O)C2(C)C)o1` (stereo not drawn) belongs -0.505%; to `NC(=O)C1(N2CCCCC2)CCN(C(=O)c2ccccc2)CC1`, 0.21%; to `CCOc1ccc(Cc2nnc(SCC(=O)c3ccc(OC)cc3)o2)cc1`, 1.66%.
As to `CC(C)CCNC(=O)CCS(=O)(=O)c1cccc2nonc12`, the inhibition is 1.04%.
On the same count and under the same terms, to `CCn1c(=O)cc(OCC(=O)N2CCc3ccccc32)c2ccccc21` belongs 2.09%.

A further assay is described as follows: RAM signaling pathway blockade in yeast – S. cerevisiae, Pdr1DBD-CYC8 efflux-inhibited sensitized strain, primary screen (AID 1298).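 Further: 0% = DMSO untreated cells without growth and 100% = 10 µM 1-NA-PP1 full growth; higher means more yeast growth rescued from 5-FOA killing.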 The settings on record: S. cerevisiae cbk1-as DSE1-URA3 strain, 5-FOA growth OD615, 2 d; at 50 µM; stronger effect = higher value.
For `O=C(CSc1nc2c(cnn2-c2ccc(F)cc2)c(=O)[nH]1)N1CCCCCC1`, the RAM network inhibition is -0.11%.
With `CCNc1nnc(-c2ccccc2OC)s1`, the RAM network inhibition is 5.21%.
Still for that read-out and setting: to `O=[n+]1c2c(n([O-])c3c1CCCC3)CCCCC2` belongs -0.51%; to `O=C(O)C1C(c2ccccc2)C(C(=O)OCc2ccco2)C1c1ccccc1` (stereo not drawn), 6.05%.
On the same count and under the same terms, to `CCOC(=O)Cc1nnc(NC(=O)C(CC)Sc2nc(C)cc(=O)[nH]2)s1` (stereo not drawn) belongs 2.97%; to `Cc1ccc(OCCSc2cc(C)nc(N)n2)cc1`, 0.05%; to `O=C(NCCN1CCCC1)c1ccc(CS(=O)(=O)c2c(Cl)cccc2Cl)o1`, 2.61%.
On the same count and under the same terms, to `O=P(O)(CCc1ccccn1)CN1CCOCC1` belongs 1.09%; to `CCOC(=O)CN1Cc2cccc(C(=O)O)c2C1=O`, 1.31%; to `CC(C)=C(NC(=O)c1ccccc1)C(=O)NCCCC(=O)O`, 2.34%.
Take `Cc1c(NS(=O)(=O)c2ccccc2)cc(Cl)c(O)c1C`: the RAM network inhibition was 6.75%.
`O=C(CN1C(=O)CSc2ncccc21)NCCN1CCOCC1`: the RAM network inhibition was 3.41%.
With `CC/C(=C\C(=O)c1ccncc1)Nc1ccc(O)cc1`, the RAM network inhibition is 2.31%.
On to `Cn1c(=O)c2cc(NCc3ccccc3)nnc2n(C)c1=O`, for which the RAM network inhibition is -0.94%.
For the compound `Cc1oc2cc(O)ccc2c(=O)c1Oc1ccccc1Br`, the RAM network inhibition is 2.42%.
Same read-out and setting: to `Cc1ccnc(NC2c3ccccc3C(=O)N2Cc2ccccc2Cl)c1` (stereo not drawn) belongs 3.54%; to `CCN=C(Nc1ccc2c(c1)OCO2)SC1CC(=O)N(c2ccccc2F)C1=O` (stereo not drawn), 10.8%; to `CC1(C(=O)NCc2cccnc2)CCC(=O)N1CCc1ccccc1` (stereo not drawn), 2.65%.
The same measure, in the same setting: to `Cc1nc2ccc(S(=O)(=O)NC(C(=O)N3CCC(C)CC3)C(C)C)cc2s1` (stereo not drawn) belongs 2.55%; to `Fc1ccc(-c2nnc(-c3ccc(Cl)cc3Cl)o2)cc1`, 3.99%; to `COc1ccc(-c2[nH]c(-c3ccc(F)cc3)nc2SCC(=O)NCc2ccco2)cc1OC`, 4.24%.
Still for that read-out and setting: to `NC(=O)c1ccc(N2CCCCC2)c(N2C(=O)C3C4C=CC(C4)C3C2=O)c1` (stereo not drawn) belongs 3.75%; to `Cc1n[nH]c(C)c1S(=O)(=O)N(CC(=O)N1CCc2ccccc21)c1ccc(C(C)C)cc1`, 8.57%.
Turning to `CC(C)Oc1ccc(/C(O)=C2/C(=O)C(=O)N(CCCN3CCOCC3)C2c2ccncc2)cc1` (stereo not drawn), the RAM network inhibition was -0.41%.
Same read-out and setting: to `COc1ccc(C)cc1NC(=O)C1CCCN(S(=O)(=O)c2c(C)noc2/C=C/N(C)C)C1` (stereo not drawn) belongs 4.58%; to `COc1ccc(NC(=O)c2c(-c3ccccc3)noc2C)c(OC)c1`, 3.75%; to `CC(Sc1nnc(Cn2c(=O)sc3ccccc32)n1C)c1ccccc1` (stereo not drawn), 11.7%.
In the case of `Brc1ccc(-c2noc(CCc3ccccc3)n2)o1`, the RAM network inhibition is 0.73%.
Turning to `CN1CCc2c(sc3c2C(=O)NC(c2ccc(-c4cccc(Cl)c4)o2)N3)C1` (stereo not drawn), the RAM network inhibition was 2.2%.
As for `CC(OC(=O)c1cc[n+]([O-])cc1)C(=O)Nc1ccc(Cl)cn1` (stereo not drawn), the RAM network inhibition is 1.61%.
In the case of `CCOc1ccc(S(=O)(=O)Nc2ccccc2C(=O)NCC2CCCO2)cc1` (stereo not drawn), the RAM network inhibition was 5.77%.
Turning to `Cc1cc(N2CCN(C3CCCCC3)CC2)nc2cccc(O)c12`, the RAM network inhibition is 4.45%.
Turning to `CCCN(CC1CC1)S(=O)(=O)c1ccc(S(N)(=O)=O)cc1`, the RAM network inhibition is 1.48%.
The same measure, in the same setting: to `COc1ccccc1CNC(=O)c1cnc2sccn2c1=O` belongs 2.72%.
As to `NC(=O)C1CCN(CCCNC2CC(=O)N(Cc3ccc(N4CCCC4=O)cc3)C2=O)CC1` (stereo not drawn), the RAM network inhibition is 5.68%.
The same measure, in the same setting: to `Cc1ccc(C2=[N+]([O-])C3(CCCCC/C3=N\O)N(O)C2(C)C)o1` (stereo not drawn) belongs 1.01%.
Same read-out and setting: to `NC(=O)C1(N2CCCCC2)CCN(C(=O)c2ccccc2)CC1` belongs 5.36%; to `CCOc1ccc(Cc2nnc(SCC(=O)c3ccc(OC)cc3)o2)cc1`, 11.3%.
On to `CC(C)CCNC(=O)CCS(=O)(=O)c1cccc2nonc12`, for which the RAM network inhibition was 4.52%.
Same read-out and setting: to `CCn1c(=O)cc(OCC(=O)N2CCc3ccccc32)c2ccccc21` belongs 3.25%.
